# According to PubChem BioAssay (NCATS):
# Inconclusive results are not listed. Where a call stands in place of a potency, no number is given. A number with no mark means an inactive call. Activity calls are given as the source filed them. The call rests on the fitted dose curve; in most records, active means well fitted inhibition curve with a large enough effect; inconclusive means small, poorly fitted or top-dose-only effect; inactive means no such curve, though single readings can be large or run the other way.
# Target: Retinaldehyde dehydrogenase 3 (Homo sapiens) (UniProt P47895)
# Experiment: qHTS for Inhibitors of the Aldehyde Dehydrogenase Family (ALDH1A3) Primary screen (AID 2061315)
# Details: ALDH inhibition qHTS; series mostly up to 56 µM
# Potency means the concentration at half of the fitted maximal effect.
Compound,Potency,"activity change, negative = inhibition"
O=S(=O)(c1ccccc1)N(CC(F)(F)F)c1ccc(C(O)(C(F)(F)F)C(F)(F)F)cc1,inactive,–
O=C1CCC(=O)N(O)CCCCCNC(=O)CCC(=O)N(O)CCOCCNC(=O)CCC(=O)N(O)CCCCCN1,inactive,–
O=C(O)c1ccc(OC2OC(CO)C(O)C(O)C2O)cc1 (stereo not drawn),inactive,–
COc1ccc(C2Oc3c(OC)cc(CCCO)cc3C2COC2OC(CO)C(O)C(O)C2O)cc1OC (stereo not drawn),inactive,–
O=S(=O)(c1ccc(S(=O)(=O)n2cnc3ccccc32)cc1)N1CCCCCC1,inactive,–
COC(=O)CC1(O)C(=O)Nc2ccccc21 (stereo not drawn),inactive,–
C/C=C/C=C/[C@@H]1O[C@](O)([C@H](CC)C(=O)NC/C=C/C=C(\C)[C@@H](OC)[C@@H](C)[C@@H]2O[C@H](/C=C/C=C/C=C(\C)C(=O)c3c(O)ccn(C)c3=O)[C@H](O)[C@@H]2O)[C@H](O)[C@H](O)C1(C)C,inactive,–
CC(C)c1cc(C(=O)N2CC[C@@H](NC(=O)C3CC3)C2)n[nH]1,inactive,–
CC1=C(C)C(=O)OC(C(C)(O)C2CCC3C4CC=C5CC(OC6OC(COC7OC(CO)C(O)C(O)C7O)C(O)C(O)C6O)CC(O)C5(C)C4CCC32C)C1 (stereo not drawn),inactive,–
CC(=O)OC1C(O)CC(O[C@@H]2O[C@H](CO)[C@@H](O)[C@H](O)[C@H]2O)C2CCC3C(=O)OC(c4ccoc4)CC3(C)C21 (stereo partly drawn),inactive,–
O=C(Nc1nc2cc(C(F)(F)F)cc(NC3CC3)n2n1)c1cccnc1,inactive,–
CC1(C)CCC2(C(=O)OC3OC(COC4OC(CO)C(O)C(O)C4O)C(O)C(O)C3O)CCC3(C)C(=CCC4C5(C)CCC(OC6OCC(O)C(O)C6O)C(C)(C)C5CCC43C)C2C1O (stereo not drawn),inactive,–
CC(C)/C=C1\NC(=O)C(C(C)C)n2c1nc1ccccc1c2=O (stereo not drawn),inactive,–
Cc1c(O)cc2c(c1O)COC1(O)CCCOC21 (stereo not drawn),inactive,–
COCC1OC(n2cnc3c(=O)[nH]cnc32)C(O)C1O (stereo not drawn),inactive,–
CC(C)(C)OC(=O)c1ncn2c1C(C)(C)Nc1ccccc1-2,inactive,–
CC(=O)N[C@H]1[C@H](O[C@H]2CC[C@@]3(C)C(CC[C@]4(C)C3CC=C3C5CC(C)(C)CC[C@]5(C(=O)O)[C@H](O)C[C@]34C)C2(C)C)O[C@H](CO[C@@H]2OC[C@H](O)[C@H](O)[C@H]2O[C@@H]2OC[C@@H](O)[C@H](O)[C@H]2O)[C@@H](O)[C@@H]1O (stereo partly drawn),inactive,–

Compound,Potency,"activity change, negative = inhibition"
Cn1nnc(-c2ccc(-c3ccc(N4C[C@H](CO)OC4=O)cc3F)cn2)n1,inactive,–
CC1=C2CC3OC3(C)CCC3OC3(C)CC2OC1=O (stereo not drawn),inactive,–
OCC1OC(Oc2cc(O)cc(/C=C/c3ccc(O)cc3)c2)C(O)C(O)C1O (stereo not drawn),3.55 µM (active),–
CC1C(O)C(O)C2C(C(=O)OCCc3ccc(O)cc3)=COC(O[C@@H]3O[C@H](CO)[C@@H](O)[C@H](O)[C@H]3O)C12 (stereo partly drawn),inactive,–
C[C@H]1C(=O)N2c3ccccc3[C@@]3(O)C[C@@H]4C(=O)N[C@](C)(c5nc6ccccc6c(=O)n54)N1[C@@H]23,inactive,–
C=C1C(OC2OCC(O)C(O)C2O)CC2C(C)(C)C(O)CCC2(C)C1CC/C(C)=C\CO (stereo not drawn),inactive,–
COc1cccc(Cn2ncc3c4sc(S(C)=O)cc4n(C)c3c2=O)c1 (stereo not drawn),inactive,–
C=CC(=O)Nc1cc(Nc2nccc(-c3c[nH]c4ccccc34)n2)c(OC)cc1N(C)CCN(C)C,inactive,–
CC1=CC2(O)/C=C/C(C)(O)CC(O)/C=C/C(=O)OC23C(=O)NC(CC(C)C)C3C1C (stereo not drawn),inactive,–
COc1ccc(S(=O)(=O)Nc2cc(Cl)cc(Cl)c2OC)cc1N1CCNCC1,inactive,–
COc1cc2c(c(OC)c1CC=C(C)C)C[C@H](c1ccc(O)c(CC=C(C)C)c1O)CO2,inactive,–
CC(CO)C1CCC2(C)CC3C(CO)CC(O)C3C(C)(O)C/C=C/12 (stereo not drawn),inactive,–
CC(C(O)/C=C/C(C)(C)O)C1CCC2(C)C3C(=O)C=C4C(CCC(O)C4(C)C)C3(C)CCC12C (stereo not drawn),inactive,–
CC(=O)O[C@H]1CC[C@@]2(CI)C(=CC[C@@H]3[C@@H]2CC[C@]2(C)[C@@H]([C@H](C)CCCC(C)C)CC[C@@H]32)C1,–,5.91% [at 11.2 µM]
CC(C)(C)c1cc(CN2CCN(CC(O)c3ccc(Cl)cc3)CC2)cc(C(C)(C)C)c1O (stereo not drawn),inactive,–
CC1(C)CC[C@]2(C(=O)O[C@@H]3O[C@H](CO)[C@@H](O)[C@H](O)[C@H]3O)CC[C@]3(C)C(=CCC4[C@@]5(C)C[C@@H](O)[C@H](O)C(CO)(CO)C5CC[C@]43C)C2[C@@H]1O (stereo partly drawn),inactive,–
